Screening results (PubChem)
Pol kappa inh: DNA polymerase kappa (human) inhibition | Q9UBT6 | purified Pol kappa, fluorescent DNA synthesis assay, 10 min | Potency, µM (doses to about 107 µM), without a hit: at the highest dose activity, negative = inhibition, hits mostly inhibitors | hit rate 0.53% among 400,000 | AID 588579; also: % is scaled to controls: 0 for no effect and ±100 for the full control effect
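10 nM Pol kappa preincubated 15 min at room temperature with compounds, then reaction started with substrate at 50 nM final. Fluorescence read kinetically at 0 and 10 min; buffer-only wells served as negative control.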
Pol beta inh: DNA polymerase beta (human) inhibition; Pol beta primer extension/strand displacement, fluorescence kinetic; hit rate 1.3% among 340,000; P06746; Potency, µM (doses to about 114 µM), without a hit: at the highest dose activity change, negative = inhibition, usual class: inhibitors; also: % is scaled to controls: 0 for no effect and ±100 for the full control effect
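Human Pol beta at 10 nM; strand-displacement substrate 50 nM final. Compound exposure 15 min at room temperature before start, reaction 10 min at room temperature.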
Pol eta inh: blocks human DNA polymerase eta activity; Q9Y253; recombinant Pol eta, fluorescent DNA replication assay; Potency, µM (titrated, usually from 114 µM), for inactives: at the highest dose activity change, negative = inhibition, usual class: inhibitors; hit rate 1.2% among 390,000; also: % is scaled to controls: 0 for no effect and ±100 for the full control effect
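Pol eta (10 nM) was preincubated with compounds for 15 min at room temperature, after which fluorescent replication substrate (50 nM final) was added to start the reaction. Fluorescence was read kinetically at 0 and 10 min.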
Pol iota inh: blocks human DNA polymerase iota activity; Q9UNA4; Pol iota fluorescent replication assay, 10 min; hit rate 1% among 390,000; Potency, µM (titrated, usually from 115 µM), inactives show at the top dose activity, negative = inhibition, hits mostly inhibitors
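Fluorescent replication assay read twice, at 0 min and 10 min after adding 50 nM (final) substrate. Enzyme (10 nM) and compounds were first incubated 15 min at room temperature; enzyme-free buffer wells were negative controls.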
WRN inhibitor: inhibitors of human WRN helicase; Q14191; WRN helicase unwinding, fluorescent forked duplex, kinetic; Potency, µM (titrated, usually from 114 µM), for inactives: at the highest dose activity change, negative = inhibition, most hits filed as inhibitors; hit rate 0.46% among 360,000; AID 651768; also: % is scaled to controls: 0 for no effect and ±100 for the full control effect; nearly all actives have a fitted effect of over 55% in size
Target sequence (Q14191 whole entry, looked up): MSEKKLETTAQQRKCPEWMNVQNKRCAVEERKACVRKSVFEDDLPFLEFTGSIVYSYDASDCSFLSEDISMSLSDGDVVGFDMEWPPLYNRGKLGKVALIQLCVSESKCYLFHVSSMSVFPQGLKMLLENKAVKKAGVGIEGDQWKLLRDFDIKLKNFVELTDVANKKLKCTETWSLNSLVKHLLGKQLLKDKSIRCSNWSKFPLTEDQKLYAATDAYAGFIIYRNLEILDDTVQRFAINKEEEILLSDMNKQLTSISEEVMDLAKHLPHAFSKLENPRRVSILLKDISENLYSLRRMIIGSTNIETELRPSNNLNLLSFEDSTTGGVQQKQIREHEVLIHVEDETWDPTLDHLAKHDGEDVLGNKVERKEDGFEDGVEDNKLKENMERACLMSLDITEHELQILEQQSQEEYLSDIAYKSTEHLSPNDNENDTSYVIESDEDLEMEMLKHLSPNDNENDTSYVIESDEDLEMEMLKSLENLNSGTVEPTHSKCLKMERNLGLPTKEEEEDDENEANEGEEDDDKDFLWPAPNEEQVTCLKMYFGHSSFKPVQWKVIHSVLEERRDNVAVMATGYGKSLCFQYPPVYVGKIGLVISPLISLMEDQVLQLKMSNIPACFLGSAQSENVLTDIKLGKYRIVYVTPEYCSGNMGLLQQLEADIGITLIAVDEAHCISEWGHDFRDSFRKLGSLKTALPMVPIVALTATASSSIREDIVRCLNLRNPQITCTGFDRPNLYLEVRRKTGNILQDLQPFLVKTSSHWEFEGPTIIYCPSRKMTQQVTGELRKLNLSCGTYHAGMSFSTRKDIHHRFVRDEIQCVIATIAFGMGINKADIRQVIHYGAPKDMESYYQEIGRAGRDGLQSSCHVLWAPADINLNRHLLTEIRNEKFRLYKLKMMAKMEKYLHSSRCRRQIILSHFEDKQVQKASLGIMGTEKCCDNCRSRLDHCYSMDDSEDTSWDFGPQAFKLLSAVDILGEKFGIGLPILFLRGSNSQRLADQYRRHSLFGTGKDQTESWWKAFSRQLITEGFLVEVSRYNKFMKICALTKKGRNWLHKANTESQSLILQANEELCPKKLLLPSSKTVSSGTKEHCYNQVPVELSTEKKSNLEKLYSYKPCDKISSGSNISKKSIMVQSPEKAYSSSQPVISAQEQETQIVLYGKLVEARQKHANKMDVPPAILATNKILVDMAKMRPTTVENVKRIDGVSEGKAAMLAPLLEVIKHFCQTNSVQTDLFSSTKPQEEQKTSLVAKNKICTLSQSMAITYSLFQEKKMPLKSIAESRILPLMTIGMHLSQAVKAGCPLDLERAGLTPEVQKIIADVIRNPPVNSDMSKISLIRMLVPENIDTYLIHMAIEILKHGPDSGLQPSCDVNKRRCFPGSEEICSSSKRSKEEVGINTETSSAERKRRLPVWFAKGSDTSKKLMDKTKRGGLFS
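Screening of the MLSMR collection measured strand separation of a quenched forked DNA duplex (100 nM) by 20 nM WRN with 2 mM ATP, all final. Compounds were preincubated with enzyme 15 min at room temperature.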
FEN1 inhibitor: inhibitors of human flap endonuclease 1 | Recombinant FEN1 flap cleavage, fluorescence, 15 min | hit rate 0.35% among 390,000 | P39748 | Potency, µM (series often up to 114 µM), inactives show top-dose activity change, negative = inhibition, most hits filed as inhibitors; also: % is scaled to controls: 0 for no effect and ±100 for the full control effect; nearly all actives have a fitted effect of over 65% in size
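Concentration–response screening of FEN1 (10 nM): 15 min compound preincubation at room temperature, reaction started with 50 nM substrate and read at 0 and 15 min. Corrected, normalized data were fitted by a four-parameter Hill equation.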
* = called active by the depositor; ? = inconclusive; . = no result shown; [ ] = dose if it differs, or a comment. The list is not random: actives were taken first. Their share in the collection is about 2.4%. Calls follow the shape of the dose curve; as a rule, active = well fitted curve in the direction sought with a large enough effect; inconclusive = small, poorly fitted or top-dose-only effect, or another doubt; inactive = no such curve, though single readings can be large; an effect the other way counts as inactive or inconclusive. Potency is read from the fitted curve at half-maximal effect.

SMILES	Pol kappa inh	Pol beta inh	Pol eta inh	Pol iota inh	WRN inhibitor	FEN1 inhibitor
CCCCCc1c2c(cc(O)c1C(=O)O)OC(=O)c1cc(C(=O)CCCC)c(OC)cc1O2	-7.1%	.	79.4µM*	?	?	?
CCOC(=O)Cc1nnc(NC(=O)CSc2nnc3c4ccccc4n(C)c3n2)s1	?	44.7µM*	-5.7%	5.01µM*	?	?
COc1ccc(OC)c(NC(=O)CSc2nc(-c3ccccc3C)nc3cc(=O)[nH]n23)c1	-3.4%	4.1%	-22.5%	11.0%	.	-5.6%
O=C1/C(=C\c2ccc(-c3ccccc3[N+](=O)[O-])o2)C(c2ccccc2)=NN1c1ccccc1	-10.9%	-8.9%	50.1µM*	10µM*	2.6%	-5.0%
COCCCNc1cc(C)nc2ccccc12	1.5%	17.8%	-5.9%	20.5%	5.1%	-2.7%
COc1ccc(-c2ccccc2C2C3C=CCCC3(C)C(=O)N2Cc2ccccc2)cc1 (stereo unspecified)	-1.0%	.	.	-3.8%	.	-6.3%
O=C(/C=C/c1ccco1)NC(=S)Nc1ccccn1	-24.5%	39.8µM*	4.0%	-6.0%	-7.8%	12.0%
COc1ccc(OC)c(/C=C2\C=Cc3ccccc32)c1	-32.8%	.	.	18.5%	.	?
CNc1ccc(C=C2C=CC=C2)cc1	?	.	.	5.01µM*	.	1.3%
Cc1coc2c(C)c3oc(=O)c(CCC(=O)NCCc4ccccc4)c(C)c3cc12	-3.4%	-3.3%	6.9%	2.3%	.	14.4%
O=[N+]([O-])c1ccc(-c2nc(Nc3ccc(O)cc3)c3ccccc3n2)cc1	-0.1%	-27.9%	-1.8%	25.4%	-5.1%[57.1 µM]	-5.1%
O=C(NCc1noc2ccccc12)N1CCN(c2ccccc2)CC1	-3.3%	2.3%	4.8%	-5.4%	.	16.3%
CCN(CCCCCCN)c1ccc2c(=O)[nH][nH]c(=O)c2c1	-5.0%	-27.4%	79.4µM*	45.6%	0.0%[11.6 µM]	3.1%
O=C(Cn1cc(C(F)(F)F)ccc1=O)Nc1ccc(N2CCOCC2)cc1	-0.1%	-5.0%	-26.5%	94.5%	4.5%	2.1%
O=C(N/N=C\C=C\c1ccco1)c1cc(-c2ccc3ccccc3c2)n[nH]1	79.4µM*	15.8µM*	50.1µM*	31.6µM*	-12.8%[11.6 µM]	?
CC(=O)Nc1ccc(NC(=O)COC(=O)c2ccc(S(=O)(=O)NCc3ccco3)cc2)cc1	-11.9%	.	-6.9%	-17.2%	1.8%	0.0%
CCCCCn1c(-c2cccc(C)c2)nc2ccccc21	-11.6%	-2.4%	-21.6%	1.8%	.	4.9%
COc1ccc(C(C[N+](=O)[O-])c2c(C)cc3ccccn23)cc1 (stereo unspecified)	-2.3%	18.6%	7.0%	51.3%	-32.5%	-13.7%
Nc1ncc(S(=O)(=O)NCc2ccccc2F)cn1	-11.6%[60.1 µM]	-18.9%	-5.1%	19.7%	.	19.3%
CN(C)c1ncc2nc(-c3cccs3)c(=O)n(C3CC3)c2n1	-5.1%[60.1 µM]	.	.	.	.	.
COc1ccc(-c2noc(-c3ccc(NC(C)c4ccccc4)c([N+](=O)[O-])c3)n2)cc1OC (stereo unspecified)	-9.6%	31.6µM*	-18.4%	54.9%	.	-7.2%
COc1ccccc1N1CCN(C(=O)c2oc3ccccc3c2NC(=O)C(C)Oc2ccccc2)CC1 (stereo unspecified)	0.6%	23.1%	-5.5%	-5.3%	.	-5.8%
Cc1ccc(Cn2c(C(C)NC(=O)c3ccccc3)nc3ccccc32)cc1 (stereo unspecified)	-2.1%	1.0%	-11.4%	-1.7%	.	-2.1%
CN(Cc1ccccc1)S(=O)(=O)c1ccc2[nH]c(=O)ccc2c1	-17.4%	31.6µM*	-8.5%	?	-4.6%	-8.0%
COc1ccc(-c2cc3nc4ccccc4n3c(N)c2C#N)cc1	-5.9%	3.98µM*	-10.4%	19.8%	-8.4%	-20.0%
SMILES	Pol kappa inh	Pol beta inh	Pol eta inh	Pol iota inh	WRN inhibitor	FEN1 inhibitor
O=C(CSc1ccc(-c2nc3ccccc3[nH]2)cn1)Nc1ccc(S(=O)(=O)NC2CC2)cc1	-8.6%	17.8µM*	?	?	2.9%	5.2%
Cc1nc2cnc(N3CCNCC3)nc2n(C2CC2)c1=O	3.1%[60.1 µM]	.	.	.	.	.
Cc1noc(/C=C/c2ccccc2F)c1S(=O)(=O)N1CCC(C(=O)NCC(C)c2ccccc2)CC1 (stereo unspecified)	-7.3%[60.1 µM]	5.8%	2.0%	13.5%	.	18.4%
COCCCNC(=O)CSc1ccsc1[N+](=O)[O-]	?	-23.0%	44.7µM*	?	-4.5%[11.6 µM]	11.7%
COC(=O)C1=C(SC)N(c2ccccc2)C(c2ccccc2)CC1=O (stereo unspecified)	89.1µM*	0.3%	-1.7%	13.4%	?	-2.5%
COc1ccc([C@H]2CC(=O)c3c(O)cc(O)cc3O2)cc1O	0.0%	-19.6%	-21.1%	44.4%	-3.7%	-4.4%
O=C1C(=O)C(c2ccc(O)cc2O)Oc2cc(O)cc(O)c21 (stereo unspecified)	12.6µM*	.	.	10µM*	.	20µM*
Cc1ccc(OCC(=O)Nc2ccccc2C(=O)OCc2cc(=O)n3ccsc3n2)cc1	-14.2%[60.1 µM]	2.82µM*	?	-18.4%	.	-1.6%
COc1ccccc1CNC(=O)c1cc2sccc2n1Cc1ccc(F)cc1	-5.4%	14.7%	-9.9%	34.0%	.	8.8%
CC1CCc2c(sc(NC(=O)c3cccn3C)c2C(N)=O)C1 (stereo unspecified)	-22.0%	.	31.6µM*	?	-6.2%[11.6 µM]	12.4%
CCC(=O)N1CCc2cc(S(=O)(=O)NCCC(=O)NC(C)c3ccccc3)ccc21 (stereo unspecified)	1.1%	1.7%	-11.4%	2.4%	.	0.8%
CCOc1ccc(CNC(=O)CCn2c(=O)c3cccn3c3cccnc32)cc1	-20.8%	0.2%	-6.0%	12.8%	.	3.4%
COc1ccc(Cn2c(SCc3ccc(C(=O)NCc4ccc(C)cc4)cc3)nc3cccnc32)cc1	-36.2%	13.3%	-4.8%	79.4µM*	.	?
CC(=O)NCCNC(=O)c1ccc(CSc2ccc(Cl)cc2)cc1	-2.8%	16.8%	-4.1%	2.2%	5.0%	-2.0%
Clc1ccc(-c2nnc3sc(Cc4cccs4)nn23)c(Cl)c1	-13.4%	?	-17.2%	12.5%	-2.7%	-1.7%
CCN(CC)C(=O)c1ccc(COc2ccc(Cl)c(C)c2)o1	0.0%	89.1µM*	-21.6%	27.3%	-4.4%[57.1 µM]	-1.8%
Cc1cc(C)cc(-n2c3nc4ccccc4nc3c3c(=O)n(Cc4ccco4)cnc32)c1	-11.1%	35.5µM*	?	2.5%	-11.2%	-7.8%
Cc1cccc(CCNC(=O)C2CCCN(S(=O)(=O)c3ccc4c(c3)oc(=O)n4C)C2)c1 (stereo unspecified)	-5.5%	0.4%	-15.6%	11.5%	.	-0.3%
CCCNc1c(F)c(F)c2c(C)c3ccccc3nc2c1F	79.4µM*	-11.5%	-7.7%	7.94µM*	?	-15.0%
O=C(N/N=C/c1ccc(OC(F)F)cc1)c1ccc(Br)cc1	-3.2%	79.4µM*	-14.1%	-13.8%	-6.2%	0.1%
O=C(Nc1ccccc1N1CCOCC1)c1cc(-c2ccco2)nc2ccccc12	-41.1%	14.1µM*	?	?	-15.4%	-10.7%
